{"source": "the supplement of paper PMC7726561", "sequences": {"B1": {"name": "unnamed (peptide)", "chain": "VFDKTLAEL"}, "B2": {"name": "unnamed (peptide)", "chain": "RFEDSPSYV"}, "B3": {"name": "unnamed (peptide)", "chain": "SFDETVTHF"}, "B4": {"name": "unnamed (peptide)", "chain": "TYDYAKTIL"}, "B5": {"name": "unnamed (peptide)", "chain": "VLDDKDYFL"}, "B6": {"name": "unnamed (peptide)", "chain": "YFPELIANF"}, "B7": {"name": "unnamed (peptide)", "chain": "VYDPSLKTLL"}, "B8": {"name": "unnamed (peptide)", "chain": "FFDTNTSVL"}, "B9": {"name": "unnamed (peptide)", "chain": "NFDNILNSF"}, "B10": {"name": "unnamed (peptide)", "chain": "LFDDKAVEI"}, "B11": {"name": "unnamed (peptide)", "chain": "AFDLSQVLF"}, "B12": {"name": "unnamed (peptide)", "chain": "VFDEAIRAVL"}, "B13": {"name": "unnamed (peptide)", "chain": "FWDGKIVLV"}, "B14": {"name": "unnamed (peptide)", "chain": "SFDAHLTEL"}, "B15": {"name": "unnamed (peptide)", "chain": "NYDEHISNF"}, "B16": {"name": "unnamed (peptide)", "chain": "DFDMTLSRF"}, "B17": {"name": "unnamed (peptide)", "chain": "VFDPIGHF"}, "B18": {"name": "unnamed (peptide)", "chain": "MPDDLLTTL"}, "B19": {"name": "unnamed (peptide)", "chain": "LYDLVTEKM"}, "B20": {"name": "unnamed (peptide)", "chain": "VFDTAIAHL"}, "B21": {"name": "unnamed (peptide)", "chain": "TFDLTVVSY"}, "B22": {"name": "unnamed (peptide)", "chain": "IYDEAISSF"}, "B23": {"name": "unnamed (peptide)", "chain": "FLPEAPAEL"}, "B24": {"name": "unnamed (peptide)", "chain": "VFDVTAPNTF"}, "B25": {"name": "unnamed (peptide)", "chain": "FFDPSLLHL"}, "B26": {"name": "unnamed (peptide)", "chain": "AFDASRTSF"}, "B27": {"name": "unnamed (peptide)", "chain": "HFDLSVIEL"}, "B28": {"name": "unnamed (peptide)", "chain": "TFDVSILTI"}, "B29": {"name": "unnamed (peptide)", "chain": "IFDQSGTYL"}, "B30": {"name": "unnamed (peptide)", "chain": "YFDDLKGEM"}, "B31": {"name": "unnamed (peptide)", "chain": "QYDEAVAQF"}, "B32": {"name": "unnamed (peptide)", "chain": "SFDEIHQLF"}, "B33": {"name": "unnamed (peptide)", "chain": "FLDLTEQEF"}, "B34": {"name": "unnamed (peptide)", "chain": "NFDDIKNGL"}, "B35": {"name": "unnamed (peptide)", "chain": "SYDLANRDF"}, "B36": {"name": "unnamed (peptide)", "chain": "TFDVSPKAV"}, "B37": {"name": "unnamed (peptide)", "chain": "IFDGNVAHI"}, "B38": {"name": "unnamed (peptide)", "chain": "SFEEKPVYI"}, "B39": {"name": "unnamed (peptide)", "chain": "FYEPQKGSIYL"}, "B40": {"name": "unnamed (peptide)", "chain": "FFDSQGQVLL"}, "B41": {"name": "unnamed (peptide)", "chain": "GGSFDVADRMF"}, "B42": {"name": "unnamed (peptide)", "chain": "SWDIVVQRV"}, "B43": {"name": "unnamed (peptide)", "chain": "FFEEFGKL"}, "B44": {"name": "unnamed (peptide)", "chain": "RFDESMQVF"}, "B45": {"name": "unnamed (peptide)", "chain": "IYDEVVKL"}, "B46": {"name": "unnamed (peptide)", "chain": "IFDRVLTEL"}, "B47": {"name": "unnamed (peptide)", "chain": "LYDEAIRHF"}}, "data": [{"target": "HLA-C*04:01", "test": "thermal melting temperature (Tm) of peptide-HLA complex; higher = more thermostable pHLA complex", "conditions": "C1R-A*02:01", "method": "(§1)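 Endogenous HLA-C*04:01 ligands were detected in the thermostability assays of both the C1R-A*02:01 and C1R-B*07:02 lines. Lysates were heated 10 min at 37-73 °C and pHLA immunoprecipitated with W6/32. Peptides were quantified by DIA-MS and Tm was taken from a logistic sigmoid fit.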", "units": {"thermal melting temperature": "°C"}, "values": [{"sequence": "B1", "thermal melting temperature": 58.9}, {"sequence": "B2", "thermal melting temperature": 54.4}, {"sequence": "B3", "thermal melting temperature": 58.6}, {"sequence": "B4", "thermal melting temperature": 49}, {"sequence": "B5", "thermal melting temperature": 57}, {"sequence": "B6", "thermal melting temperature": 45.6}, {"sequence": "B7", "thermal melting temperature": 52.3}, {"sequence": "B8", "thermal melting temperature": 55.5}, {"sequence": "B9", "thermal melting temperature": 56.8}, {"sequence": "B10", "thermal melting temperature": 57.2}, {"sequence": "B11", "thermal melting temperature": 56.1}, {"sequence": "B12", "thermal melting temperature": 60.2}, {"sequence": "B13", "thermal melting temperature": 62.5}, {"sequence": "B14", "thermal melting temperature": 53}, {"sequence": "B15", "thermal melting temperature": 44.8}, {"sequence": "B16", "thermal melting temperature": 52.8}, {"sequence": "B17", "thermal melting temperature": 59.3}, {"sequence": "B18", "thermal melting temperature": 53.1}, {"sequence": "B19", "thermal melting temperature": 56.2}, {"sequence": "B20", "thermal melting temperature": 59}, {"sequence": "B21", "thermal melting temperature": 53.5}, {"sequence": "B22", "thermal melting temperature": 58.9}, {"sequence": "B23", "thermal melting temperature": 54.1}, {"sequence": "B24", "thermal melting temperature": 56.1}, {"sequence": "B25", "thermal melting temperature": 55.4}, {"sequence": "B26", "thermal melting temperature": 52.4}, {"sequence": "B27", "thermal melting temperature": 57.1}, {"sequence": "B28", "thermal melting temperature": 44.9}, {"sequence": "B29", "thermal melting temperature": 53.4}, {"sequence": "B30", "thermal melting temperature": 57.9}, {"sequence": "B31", "thermal melting temperature": 56.7}, {"sequence": "B32", "thermal melting temperature": 47.8}, {"sequence": "B33", "thermal melting temperature": 59.8}, {"sequence": "B34", "thermal melting temperature": 52.1}, {"sequence": "B35", "thermal melting temperature": 58.3}, {"sequence": "B36", "thermal melting temperature": 41.9}, {"sequence": "B37", "thermal melting temperature": 59.7}, {"sequence": "B38", "thermal melting temperature": 56.8}, {"sequence": "B39", "thermal melting temperature": 60.5}, {"sequence": "B40", "thermal melting temperature": 51}, {"sequence": "B41", "thermal melting temperature": 53.1}, {"sequence": "B42", "thermal melting temperature": 46.9}, {"sequence": "B43", "thermal melting temperature": 44.3}, {"sequence": "B44", "thermal melting temperature": 55.9}, {"sequence": "B45", "thermal melting temperature": 54.3}, {"sequence": "B46", "thermal melting temperature": 51.3}, {"sequence": "B47", "thermal melting temperature": 56.5}]}, {"target": "HLA-C*04:01", "test": "thermal melting temperature (Tm) of peptide-HLA complex; higher = more thermostable pHLA complex", "conditions": "C1R-B*07:02", "method": "as §1", "units": {"thermal melting temperature": "°C"}, "values": [{"sequence": "B1", "thermal melting temperature": 59.1}, {"sequence": "B2", "thermal melting temperature": 52.3}, {"sequence": "B3", "thermal melting temperature": 59.8}, {"sequence": "B4", "thermal melting temperature": 46.9}, {"sequence": "B5", "thermal melting temperature": 42.4}, {"sequence": "B6", "thermal melting temperature": 45.3}, {"sequence": "B7", "thermal melting temperature": 52.4}, {"sequence": "B8", "thermal melting temperature": 59.4}, {"sequence": "B9", "thermal melting temperature": 58.7}, {"sequence": "B10", "thermal melting temperature": 57.2}, {"sequence": "B11", "thermal melting temperature": 56.5}, {"sequence": "B12", "thermal melting temperature": 58.8}, {"sequence": "B13", "thermal melting temperature": 60.7}, {"sequence": "B14", "thermal melting temperature": 52.9}, {"sequence": "B15", "thermal melting temperature": 48.9}, {"sequence": "B16", "thermal melting temperature": 54.5}, {"sequence": "B17", "thermal melting temperature": 58.8}, {"sequence": "B18", "thermal melting temperature": 63.4}, {"sequence": "B19", "thermal melting temperature": 60.7}, {"sequence": "B20", "thermal melting temperature": 58.7}, {"sequence": "B21", "thermal melting temperature": 61.8}, {"sequence": "B22", "thermal melting temperature": 62.7}, {"sequence": "B23", "thermal melting temperature": 55.9}, {"sequence": "B24", "thermal melting temperature": 61.1}, {"sequence": "B25", "thermal melting temperature": 55.8}, {"sequence": "B26", "thermal melting temperature": 52.8}, {"sequence": "B27", "thermal melting temperature": 60.5}, {"sequence": "B28", "thermal melting temperature": 47.2}, {"sequence": "B29", "thermal melting temperature": 56.4}, {"sequence": "B30", "thermal melting temperature": 59.4}, {"sequence": "B31", "thermal melting temperature": 59.2}, {"sequence": "B32", "thermal melting temperature": 52}, {"sequence": "B33", "thermal melting temperature": 60.6}, {"sequence": "B34", "thermal melting temperature": 50.4}, {"sequence": "B35", "thermal melting temperature": 57.8}, {"sequence": "B36", "thermal melting temperature": 48.1}, {"sequence": "B37", "thermal melting temperature": 59}, {"sequence": "B38", "thermal melting temperature": 55.5}, {"sequence": "B39", "thermal melting temperature": 62.1}, {"sequence": "B40", "thermal melting temperature": 53.6}, {"sequence": "B41", "thermal melting temperature": 53.2}, {"sequence": "B42", "thermal melting temperature": 49}, {"sequence": "B43", "thermal melting temperature": 46.5}, {"sequence": "B44", "thermal melting temperature": 58.5}, {"sequence": "B45", "thermal melting temperature": 51.6}, {"sequence": "B46", "thermal melting temperature": 54.7}, {"sequence": "B47", "thermal melting temperature": 60}]}]}
